# From PubChem BioAssay
# USP17 block – human USP17-like deubiquitinase inhibition. A8MUK1. purified USP17, Ub-rhodamine cleavage fluorescence, 3 h. inhibition, % at 50 µM. 47,000 compounds, 6.5% hits. AID 1645855
# Target sequence (A8MUK1 whole entry, looked up): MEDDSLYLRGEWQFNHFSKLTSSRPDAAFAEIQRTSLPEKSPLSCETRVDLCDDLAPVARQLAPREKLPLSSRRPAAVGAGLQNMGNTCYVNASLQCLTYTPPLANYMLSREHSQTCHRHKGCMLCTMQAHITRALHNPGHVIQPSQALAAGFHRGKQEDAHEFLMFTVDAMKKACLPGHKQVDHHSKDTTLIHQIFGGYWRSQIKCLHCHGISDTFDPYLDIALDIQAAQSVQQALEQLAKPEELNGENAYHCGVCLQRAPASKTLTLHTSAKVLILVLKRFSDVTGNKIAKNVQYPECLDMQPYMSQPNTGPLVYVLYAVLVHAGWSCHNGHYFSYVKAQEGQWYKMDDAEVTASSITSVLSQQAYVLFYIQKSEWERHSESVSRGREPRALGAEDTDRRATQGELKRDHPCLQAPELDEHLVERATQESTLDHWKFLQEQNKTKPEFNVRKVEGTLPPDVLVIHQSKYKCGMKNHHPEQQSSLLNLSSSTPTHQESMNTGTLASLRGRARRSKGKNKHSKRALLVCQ
# USP30 inh – blocks human USP30 ubiquitin-rhodamine cleavage; 47,000 compounds, 5.3% hits; AID 1645860; inhibition, % at 25 µM; purified USP30, Ub-rhodamine cleavage fluorescence
# OTUD3 block – human OTUD3 deubiquitinase inhibition. purified OTUD3, Ub-rhodamine fluorescence, 2 h. AID 1645858. Q5T2D3. inhibition, % at 25 µM. 47,000 compounds, 0.7% hits
# USP28 block – blocks human USP28 ubiquitin-rhodamine cleavage; AID 1645857; purified USP28, Ub-rhodamine cleavage fluorescence, 30 min; 47,000 compounds, 3% hits; Q96RU2; inhibition, % at 25 µM
# Numbers without * were called inactive; · = not tested or not shown. The list is not random: actives were taken first. Their share in the collection is about 11%. Cut-off read from the data, not from the text of the source: active = inhibition above about 30%; inactive = the rest.
SMILES,USP17 block,USP30 inh,OTUD3 block,USP28 block
O=C(Nc1cccc2cnccc12)N1CCCCCC1,34*,4,11,10
COc1ccccc1CNC(=O)C1CCCN(S(=O)(=O)Cc2ccc(Cl)cc2)C1 (stereo not drawn),16,30*,20,17
CCN1CCN(C2=NCCN2S(=O)(=O)c2ccc(C)c(C)c2)CC1,-9,-49,-6,-1
COc1cccc(-n2cnc3cc(C(=O)NC4CC4)ccc3c2=O)c1,73*,-14,-1,-4
CCn1c(SCC(=O)c2c(N)n(CC(C)C)c(=O)n(C)c2=O)nnc1-c1ccccc1,58*,-3,-2,-9
CCOc1ccc(S(=O)(=O)N(C)c2ccc(OCC(=O)Nc3ccc(C(C)=O)cc3)cc2)cc1,0,5,6,5
COc1ccc(N(C)S(=O)(=O)c2ccc(Cl)c(C(=O)Nc3cccc(C(C)=O)c3)c2)cc1,-17,-42,-27,28
O=C1CN(Cc2cccc(F)c2)S(=O)(=O)c2ccccc2N1Cc1ccccc1F,6,31*,11,6
Cc1nc(C(C)C)ncc1C(=O)NCc1ccc2c(c1)OCO2,-16,-20,-12,-18
COc1ccccc1Nc1ncc(C(=O)NCCc2ccc(Cl)cc2)c2ccccc12,81*,12,13,7
O=C(c1ccc(Nc2c(-c3ccccc3)nc3cnccn23)cc1)N1CCCCC1,4,-39,-7,2
Cc1ccccc1NC(=O)N1CCC2(CC1)N=C(c1ccccc1)C(=O)N2,-1,-2,0,-1
COc1ccc(-c2nnc(SCC(=O)Nc3ccc4[nH]c(=O)[nH]c4c3)n2C)cc1,13,5,10,1
O=C(Cc1ccc2c(c1)CCO2)Nc1ccc(-c2cn3ccsc3n2)cc1,36*,28,-2,14
O=C(Nc1cc(C(F)(F)F)ccc1OCC1CCCO1)c1ccccc1 (stereo not drawn),1,0,-1,5
Cc1cc(=O)n(CC(=O)Nc2ccccc2)c(Nc2ccc(C)c(C)c2)n1,1,8,2,-7
Cc1cccc(NC(=O)COc2cccc3ccc(N4CCC(C(N)=O)CC4)nc23)c1,33*,15,-7,0
CC(=O)N1CCn2c(c(C(=O)Nc3ccc(F)cc3)c3cccnc32)C1,-12,-16,-15,-16
COc1ccccc1C(=O)N[C@H]1[C@H](O)[C@H](O)C[C@@H]1c1ccccc1C,15,13,-7,8
COCCNC(=O)Cn1c(=O)n(Cc2ccc(C(=O)NCc3ccc(C)cc3)cc2)c(=O)c2ccccc21,77*,90*,47*,84*
CCn1nccc1C1CCCN1S(=O)(=O)c1cc(C)c(C)cc1C (stereo not drawn),-9,-7,-6,-3
Cc1ccc(CN2Cc3cc4ccc(C)c(C)c4nc3OC2=O)o1,21,29,12,12
O=C(O)CCC(=O)Nc1cccc(-c2nnc(-c3ccccc3)o2)c1,19,33*,9,8
COc1ccc(NC(=O)C2CCN(c3cncnc3N(C)C)CC2)cc1OC,2,-8,-2,72*
O=C(Cn1c(SCCOc2ccccc2)nc2ccccc21)N1CCCCC1,7,17,12,12
SMILES,USP17 block,USP30 inh,OTUD3 block,USP28 block
Cc1ccc2c(=O)c3c([nH]c2c1C)CCN(CC(=O)NCc1ccc2c(c1)OCO2)C3,52*,-11,-8,-4
COc1cccc(CNC(=O)CN2C(=O)CSc3ncccc32)c1OC,1,9,-2,0
CCN1C(SCc2ccc(F)cc2)=NS(=O)(=O)c2ccccc21,5,14,5,62*
COc1ccc(NC(=O)Cn2c(=O)n(CCC(=O)N3CCc4ccccc4C3)c(=O)c3ccccc32)cc1Cl,·,19,23,10
COc1cccc(Cn2nc3n(CC(C)C)c(=O)c4ccc(C(=O)NCC(C)C)cc4n3c2=O)c1,39*,65*,36*,29
COc1ccc(CC(=O)Nc2cccn3ncnc23)cc1OC,-4,-12,-3,0
NC(=O)C1(N2CCCCC2)CCN(C(=O)c2[nH]nc3c2CCc2ccccc2-3)CC1,59*,0,-11,11
O=C(Nc1ccc(Cl)cc1Cl)c1ccn(COc2ccccc2F)n1,36*,45*,12,18
CC1(C(=O)NC2CCCC2)CCC(=O)N1CCCN1CCOCC1 (stereo not drawn),-25,-75,-14,-22
O=C(Cn1cnc2c(nc3n2CCCCC3)c1=O)Nc1ccc(Cl)cc1,-4,6,1,6
COc1ccc(CC(=O)Nc2cccc(-c3nc4ncccc4o3)c2)cc1OC,-26,0,10,55*
CC1=C(C(=O)Nc2ccccn2)C(c2ccc3c(c2)OCO3)n2ncnc2N1 (stereo not drawn),12,18,9,33*
COc1ccc(CC(NC(C)=O)C(=O)NC2CCN(c3c(Cc4ccccc4)c(C)nc4ncnn34)CC2)cc1OC (stereo not drawn),47*,71*,18,16
O=C(Nc1ccc(Oc2cccc3cccnc23)cc1)c1cccs1,-21,-27,-15,86*
CC(C)c1ccc(NC(=O)Cn2c(CNC(=O)c3ccccc3)nc3ccccc32)cc1,-28,-19,-13,-5
COCCN1C(=O)c2ccccc2C(C(=O)Nc2ccc3c(c2)OCO3)C12CCCC2 (stereo not drawn),45*,9,13,23
O=C(NCCc1ccc(F)cc1)c1cccc(N2C(=O)CCS2(=O)=O)c1,18,37*,9,18
CCN(CC)c1nc(F)c2c(c1F)S(=O)(=O)CCN2Cc1cccnc1,58*,8,13,8
COc1ccc(C2CC(=O)N(CC(=O)c3ccccc3)c3ccccc3S2(=O)=O)cc1OC (stereo not drawn),1,16,7,2
O=C(NCc1ccccc1)c1ccc2c(=O)n(-c3ccccc3)c(=O)[nH]c2c1,66*,21,18,17
Cc1ccccc1C(=O)NCc1ccc2c(c1)CCO2,4,9,3,8
O=C(NCc1ccc2c(c1)OCCCO2)c1ccc2c(c1)OCCCO2,-3,-4,-4,1
COc1cccc2sc(N3CCN(C(=O)CCc4ccccc4)CC3)nc12,6,17,10,14
CCOC(=O)c1ccc(-n2c(CN3CCN(c4cc(C)ccc4C)CC3)nc3ccc([N+](=O)[O-])cc3c2=O)cc1,12,30*,14,12
O=C(Cc1ccccc1)Nc1cc(-c2nc3cnccc3o2)ccc1Cl,15,-39,-11,-19
SMILES,USP17 block,USP30 inh,OTUD3 block,USP28 block
Cc1nc(SCC(=O)Nc2ccc(C)c(C)c2)c2oc3ccccc3c2n1,36*,12,5,6
COc1ccc(-c2cncc(-c3cc(NCc4ccc(Cl)cc4)nc(C)n3)c2)cc1,8,18,19,1
CCOC(=O)c1c(C)nc2n(Cc3ccccc3)c3ccccc3n12,30,61*,16,18
CN(C)c1cc(-n2cnc(C(=O)NCc3ccc(Cl)cc3)c2)ncn1,13,21,0,9
CCOC(=O)N1CCC(NC(=O)c2cc(C(=O)Nc3ccc(S(=O)(=O)N4CCCCC4)cc3)ccc2CO)CC1,77*,79*,39*,42*
Nc1c(-c2nc(-c3ccc(F)cc3)no2)nnn1-c1ccccc1F,5,0,1,-6
CC1=C(c2ccc(F)cc2)S(=O)(=O)NC1=NCC(=O)Nc1c(C)cccc1C,17,14,4,2
Nc1ncnc(SCc2ccc(Cl)cc2)n1,54*,23,2,4
Cc1cc(NC(=O)Cn2c(=O)n(CCCC(=O)NC3CCCC3)c(=O)c3cc(Cl)ccc32)n[nH]1,-6,0,-13,-6
